The supplement of paper PMC6853941
Values without a mark were called inactive.

Tested on: MCF10A
Assay: perturbation Mahalanobis distance of morphological profile vs DMSO controls (Mahalanobis distance (SD units)); higher = stronger morphological change, active = 7 or more
Conditions: 72 h
Method: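 MCF10A cells were seeded onto drugs dispensed acoustically into 384-well plates, using one dose per drug chosen from its human peak plasma concentration, and incubated for 72 h at 37 °C. Cells were stained for DNA, tubulin and mitochondria and imaged; 78 CellProfiler features were extracted, plate-normalised and compared with DMSO wells.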

[1] = screen batch: Batch1_Mahalanobis_Distance
[2] = screen batch: Batch2_Mahalanobis_Distance

Structure (SMILES)	perturbation Mahalanobis distance [1]	perturbation Mahalanobis distance [2]
CC(=O)NO [Acetohydroxamic Acid] (523.5 µM)	4.11	4.24
CNC1(C)C2CCC(C2)C1(C)C (configuration not stated) [Mecamylamine] (3.6 µM)	2.25	3.11
C[C@@H](O[C@@H]1OCCN(Cc2nc(=O)[nH][nH]2)[C@@H]1c1ccc(F)cc1)c1cc(C(F)(F)F)cc(C(F)(F)F)c1 [Aprepitant] (20.7 µM)	5.02	3.18
CC(=O)O[C@@]12CO[C@@H]1C[C@H](O)[C@@]1(C)C(=O)[C@H](O)C3=C(C)[C@@H](OC(=O)[C@H](O)[C@@H](NC(=O)OC(C)(C)C)c4ccccc4)C[C@@](O)([C@@H](OC(=O)c4ccccc4)[C@H]21)C3(C)C [Docetaxel] (22.7 µM)	–	2.26
NC[C@@H]1O[C@H](O[C@H]2[C@@H](O)[C@H](O[C@@H]3[C@@H](O)[C@H](N)C[C@H](N)[C@H]3O[C@H]3O[C@H](CO)[C@@H](O)[C@H](O)[C@H]3N)O[C@@H]2CO)[C@H](N)[C@@H](O)[C@@H]1O [Paromomycin] (332.3 µM)	4.01	–
C[C@H]1O[C@H](O[C@H]2[C@H](O)[C@@H](O)[C@@H](O[C@H]3[C@H](O)[C@@H](O)C(O)O[C@@H]3CO)O[C@@H]2CO)[C@H](O)[C@@H](O)[C@@H]1N[C@H]1C=C(CO)[C@@H](O)[C@H](O)[C@H]1O (some centres not stated) [Acarbose] (2.2 µM)	2.5	3.14
COc1ccc(C[C@@H]2c3cc(OC)c(OC)cc3CC[N@+]2(C)CCC(=O)OCCCCCOC(=O)CC[N@@+]2(C)CCc3cc(OC)c(OC)cc3[C@H]2Cc2ccc(OC)c(OC)c2)cc1OC [Cisatracurium Besylate] (18.1 µM)	5.34	4.5
O=C1CC2(CCCC2)CC(=O)N1CCCCN1CCN(c2ncccn2)CC1 [Buspirone] (0.05 µM)	1.84	3.36
COCCCOc1cc(C[C@@H](C[C@H](N)[C@@H](O)C[C@H](C(=O)NCC(C)(C)C(N)=O)C(C)C)C(C)C)ccc1OC [Aliskiren] (2.5 µM)	2.96	2.64
CN(C)C(=O)C(CCN1CCC(O)(c2ccc(Cl)cc2)CC1)(c1ccccc1)c1ccccc1 [Loperamide] (32 µM)	3.13	2.31
CC(=O)c1ccc(S(=O)(=O)NC(=O)NC2CCCCC2)cc1 [Acetohexamide] (10 µM)	3.84	4.7
CCCCNc1cc(C(=O)O)cc(S(N)(=O)=O)c1Oc1ccccc1 [Bumetanide] (1 µM)	3.62	2.57
C[C@H](N[C@@H](CCc1ccccc1)C(=O)O)C(=O)N1CCC[C@H]1C(=O)O [Enalaprilat] (0.67 µM)	3.78	2.89
COc1cc(C(=O)NCc2ccc(OCCN(C)C)cc2)cc(OC)c1OC [Trimethobenzamide] (257.426.762 µM)	2.9	5.46
Nc1c2c(nc3ccccc13)CCCC2 [Tacrine] (0.25 µM)	2.25	2.5
O=C(Nc1ccc([N+](=O)[O-])cc1Cl)c1cc(Cl)ccc1O [Niclosamide] (5.3 µM)	–	5.7
NCCc1ccc(O)c(O)c1 [Dopamine] (2.5 µM)	4.23	4.04
CNNCc1ccc(C(=O)NC(C)C)cc1 [Procarbazine] (13.6 µM)	2.07	2.28
Cc1ccc(Nc2nccc(N(C)c3ccc4c(C)n(C)nc4c3)n2)cc1S(N)(=O)=O [Pazopanib] (132.6 µM)	3.25	2.85
COc1ccccc1OCC(O)CN1CCN(CC(=O)Nc2c(C)cccc2C)CC1 (configuration not stated) [Ranolazine] (37.4 µM)	2.73	3.08
NC(=O)NO [Hydroxyurea] (650 µM)	–	15.4 (active)
CC(=O)Nc1nnc(S(N)(=O)=O)s1 [Acetazolamide] (90 µM)	3.52	2.44
NC12CC3CC(CC(C3)C1)C2 [Amantadine] (19.85 µM)	2.66	3.87
